Source: PubChem BioAssay AID1159580 (chemical genetic matrix, 2015)
Where “and” joins values, the source holds several entries; their conditions need not be identical. Equal values may be shown once. The campaign covered roughly 5,500 compounds. About 2,000 (36%) were called active. Another 18% or so got no clear call; they are omitted. No stated cut-off is given here; in the data, active means normalized growth mostly below about 0.91 (no sharp cut-off); inconclusive means no clear call, values can overlap the other calls; inactive means mostly above about 0.92. The list shows a part of the results.

Experiment: chemical genetic growth profiling, strain panel (AID 1159580);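 further: tested at 20 µM; growth read once vehicle control cultures reached saturation at 30 °C; 1 = growth at the plate median or of vehicle wells; lower values mean less growth of the strain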
Settings: S. cerevisiae deletion strains, growth OD

Measured: normalized growth

CO[C@@]1(NC(=O)CSCC#N)C(=O)N2C(C(=O)O)=C(CSc3nnnn3C)CSC21 (stereo partly specified)
inactive: locus YAL013W, strain DEP1, hits give low values 1.01 | locus YAL021C, strain ccr4, hits give low values 0.941 | locus YAL026C, strain drs2, hits give low values 0.985 | locus YAL030W, strain snc1, hits give low values 0.988 | locus YBL061C, strain skt5, hits give low values 0.985 | locus YBR009C, strain hhf1, hits give low values 0.988 | locus YBR021W, strain FUR4, hits give low values 1 | locus YBR023C, strain chs3, hits give low values 0.994 | locus YBR171W, strain sec66, hits give low values 0.997 | locus YBR229C, strain ROT2, hits give low values 1.01 | locus YBR231C, strain swc5, hits give low values 0.981 | locus YBR279W, strain paf1, hits give low values 0.981 | locus YCL011C, strain gbp2, hits give low values 0.993 | locus YCL016C, strain dcc1, hits give low values 0.975 | locus YCL029C, strain bik1, hits give low values 1.03 | locus YCL069W, strain vba3, hits give low values 0.986 | locus YCR088W, strain abp1, hits give low values 0.996 | locus YDL005C, strain med2, hits give low values 0.909 | locus YDL035C, strain GPR1, hits give low values 1.02 | locus YDL040C, strain nat1, hits give low values 0.988 | locus YDL074C, strain BRE1, hits give low values 1.03 | locus YDL101C, strain DUN1, hits give low values 1.01 | locus YDL134C, strain PPH21, hits give low values 1.01 | locus YDL185W, strain tfp1, hits give low values 1.03 | locus YDL192W, strain arf1, hits give low values 1.04 | locus YDR001C, strain nth1, hits give low values 1 | locus YDR069C, strain doa4, hits give low values 0.973 | locus YDR101C, strain arx1, hits give low values 1.03 | locus YDR137W, strain rgp1, hits give low values 0.948 | locus YDR150W, strain NUM1, hits give low values 1.01 | locus YDR159W, strain sac3, hits give low values 0.927 | locus YDR162C, strain NBP2, hits give low values 1.04 | locus YDR195W, strain ref2 1 | locus YDR297W, strain sur2, hits give low values 1 | locus YDR318W, strain mcm21, hits give low values 1.03 | locus YDR334W, strain swr1, hits give low values 1 | locus YDR335W, strain msn5, hits give low values 0.99 | locus YDR388W, hits give low values 1.02 | locus YDR392W, strain spt3, hits give low values 0.878 | locus YDR502C, strain sam2, hits give low values 1.03 | locus YEL003W, strain gim4, hits give low values 1 | locus YEL037C, strain rad23, hits give low values 1 | locus YEL061C, strain CIN8 (second series), hits give low values 1.01 | locus YEL061C, strain CIN8, hits give low values 1.01 | locus YER015W, strain faa2, hits give low values 0.982 | locus YER016W, strain bim1, hits give low values 0.968 | locus YER110C, hits give low values 1.04 | locus YER111C, strain swi4, hits give low values 0.982 | locus YER155C, strain BEM2 (second series), hits give low values 0.968 | locus YER155C, strain BEM2, hits give low values 1.01 | locus YER167W, strain BCK2, hits give low values 1.02 | locus YFR010W, strain ubp6, hits give low values 1 | locus YGL078C, strain dbp3, hits give low values 1.03 | locus YGL086W, strain mad1, hits give low values 1.02 | locus YGL167C, strain pmr1, hits give low values 0.984 | locus YGL173C, strain kem1, hits give low values 0.97 | locus YGL227W, strain vid30, hits give low values 1.01 | locus YGL240W, strain doc1, hits give low values 0.959 | locus YGL248W, strain PDE1, hits give low values 1.01 | locus YGL253W, strain hxk2, hits give low values 0.998 | locus YGR078C, strain PAC10, hits give low values 1.01 | locus YGR135W, strain pre9, hits give low values 1.01 | locus YGR229C, strain SMI1, hits give low values 1.02 | locus YGR252W, strain gcn5, hits give low values 1.07 | locus YHR013C, strain ard1, hits give low values 0.964 | locus YHR027C, strain rpn1, hits give low values 0.98 | locus YHR030C, strain SLT2, hits give low values 1.01 and 0.983 | locus YHR079C, strain IRE1 (second series), hits give low values 1.02 | locus YHR079C, strain IRE1, hits give low values 0.986 | locus YHR094C, strain hxt1, hits give low values 1.03 | locus YHR129C, strain ARP1, hits give low values 1.01 | locus YHR142W, strain chs7, hits give low values 1.01 | locus YHR200W, strain rpn10, hits give low values 1.04 | locus YIL066C, strain RNR3, hits give low values 1.03 | locus YIL073C, strain SPO22, hits give low values 1.13 | locus YIL125W, strain kgd1, hits give low values 1.03 | locus YIR030C, strain dcg1, hits give low values 1.03 | locus YJL092W, strain hpr5, hits give low values 1 | locus YJL095W, strain BCK1 (second series), hits give low values 0.979 | locus YJL095W, strain BCK1, hits give low values 1.01 and 0.98 | locus YJL115W, strain asf1, hits give low values 0.984 | locus YJL129C, strain trk1, hits give low values 0.99 | locus YJL134W, strain LCB3, hits give low values 1 | locus YJL154C, strain vps35, hits give low values 1 | locus YJL164C, strain tpk1, hits give low values 0.973 | locus YJL166W, strain qcr8, hits give low values 0.978 | locus YJL168C, strain set2, hits give low values 1.04 | locus YJL187C, strain SWE1 (second series), hits give low values 1.01 | locus YJL187C, strain SWE1, hits give low values 0.985 | locus YJR043C, strain POL32, hits give low values 1.01 | locus YJR066W, strain TOR1, hits give low values 0.942
